Laboratory results reported in PubChem BioAssay AID485314 (National Center for Advancing Translational Sciences (NCATS), 2010).
The campaign covered roughly 340,000 compounds. About 4,500 (1.3%) were called active. Not shown: some 5% with an inconclusive outcome. Many of the other results were omitted from the sample, so actives are more common in it than they were. Unmarked numbers belong to inactive results. Calls come from the whole dose curve; as a rule, active = well fitted inhibition curve with a large enough effect; inconclusive = small, poorly fitted or top-dose-only effect, or another doubt; inactive = no such curve, though single readings can be large or run the other way.

What follows are compounds tested against DNA polymerase beta (Homo sapiens) (UniProt P06746) (assay: qHTS Assay for Inhibitors of DNA Polymerase Beta). Conditions: Pol beta primer extension/strand displacement, fluorescence kinetic; series mostly up to 114 µM; activity change, negative = inhibition: at the top concentration.
In short: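 10 nM enzyme + cpd, 15 min RT; start with substrate 50 nM final; read 0 min and after 10 min RT. Corrected, normalized data; 4-parameter Hill curve fit.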
% is set by controls: 0 for no effect and ±100 for the full control effect; potency is the fitted concentration of half-maximal effect.

Structure (SMILES)	activity change, negative = inhibition [%]	Potency
COc1ccc2nc(SCc3ccccc3)nc(C)c2c1	-28.5	–
COc1ccc(NC(=O)CCCN2C(=O)CCn3nc(-c4cn(C)c5ccccc45)cc32)cc1OC	4.33	–
Cc1ccc(SCC(=O)NC(=O)NCc2ccco2)c(C)c1	–	25.1 µM (active)
COCCCn1c(SCC(=O)NC2CCCC2)nnc1-c1ccccc1	56.4	–
COc1ccc(N2CCN(C(=O)C3CCN(S(=O)(=O)c4ccc(C)cc4)CC3)CC2)cc1	0.247	–
CCSc1nnc(NC(=O)c2cc(=O)c3cc(C)c(C)cc3o2)s1	-16.3	–
CCC(Sc1nnc(-c2ccc(OC)cc2)c(-c2ccc(OC)cc2)n1)C(=O)NC1CCCCC1 (configuration not stated)	1.49	–
Cc1cccc(NC(=O)c2nnn(CC(=O)Nc3ccc(C(C)C)cc3)c2N)c1C	26.7	–
Cc1ccc(OCC(=O)OCc2cc(=O)n3nc(C4CC4)sc3n2)cc1	-1.49	–
CCCn1ccc2c(OCC(=O)NCc3ccc(F)cc3)cccc2c1=O	-9.24	–
CCOc1cc(C2C(C(=O)OC)=C(C)NC3=C2C(=O)c2ccccc23)ccc1O (configuration not stated)	-20.1	–
CCCCOc1ccc(CN2C(=O)C(=O)c3cc(Br)cc(C)c32)cc1OC	-0.577	–
NNC(=O)C1CCCn2c1nc1sc3c(c1c2=O)CCCC3 (configuration not stated)	2.75	–
Cc1ccc(-c2csc(NC(=O)Cn3[nH]c(=O)c4ccccc4c3=O)n2)cc1	-17.4	–
CC(C)(C)c1ccc(C(=O)NCC(c2ccco2)S(=O)(=O)c2ccc(F)cc2)cc1 (configuration not stated)	-18.4	–
CCSc1nnc(NC(=O)c2ccc(C)cc2)s1	-1.08	–
c1ccc(CSc2nnc(-c3ccco3)c(-c3ccco3)n2)cc1	–	7.94 µM (active)
Oc1c(C(c2ccccc2Cl)N2CCOCC2)sc2nc(-c3ccco3)nn12 (configuration not stated)	-23.3	–
COc1cccc(OCc2cc(/C=N/NC(=O)c3nc(Cl)c(Cl)c(N)c3Cl)ccc2OC)c1	6.43	–
COc1ccccc1N1CC(C(=O)Nc2nnc(SCC(=O)NC(C)C)s2)CC1=O (configuration not stated)	21.8	–
COc1ccccc1-c1ccnc2[nH]n(-c3ccccc3)c(=O)c12	-9.8	–
COC(=O)COc1ccc2c(c1C)O/C(=C\c1ccco1)C2=O	–	50.1 µM (active)
Cc1cccc(NC(=O)CSc2ncc(-c3ccccc3)[nH]2)c1C	0.698	–
COc1cccc2c(C)c(C(=O)O)[nH]c12	–	50.1 µM (active)
CC(C)(C)c1ccc(C(=O)N2CCC(c3nc(-c4ccc(S(=O)(=O)N5CCCC5)cc4)no3)CC2)cc1	4.4	–
COC(=O)c1ccccc1NC(=O)C1CCN(C(=O)N2CCOc3ccccc32)CC1	–	89.1 µM (active)

Structure (SMILES)	activity change, negative = inhibition [%]	Potency
COc1ccc(/C=C2\SC(=S)N(CCC(=O)Nc3cccc(C(=O)O)c3)C2=O)cc1OC	–	70.8 µM (active)
CCOc1cc(CNC(=O)c2sc3ncnc(N(C)C4CCCCC4)c3c2C)ccc1OC	-1.77	–
CCOc1ccc(Nc2ncnc3scc(-c4ccc(OC)cc4)c23)cc1	3.28	–
CC(C)c1ccc(NS(=O)(=O)c2ccc3[nH]cc(C(=O)NC4CCCC4)c(=O)c3c2)cc1	–	20 µM (active)
Cc1nnc(C)n1-c1ccc(C(=O)Nc2cccc(Br)c2)cc1	1.29	–
O=C(CCN1C(=O)/C(=C/c2cccs2)SC1=S)NNC(=O)c1cccc(O)c1	-8.72	–
COCCCNC(=O)c1ccc(NC(=O)c2nsc3ccccc23)cc1	-0.898	–
COc1cc(C(=O)OC2CCOC2=O)c([N+](=O)[O-])cc1OC (configuration not stated)	2.75	–
CCOC(=O)c1c(C)oc2nc(C)nc(Nc3ccc(CC)cc3)c12	-0.741	–
CC1CCN(S(=O)(=O)c2ccc3c(ccn3CCC(=O)NCc3ccc(N(C)C)cc3)c2)CC1	-2.55	–
O=C(CSc1nccn1-c1ccc(F)cc1)Nc1cccc2ccccc12	18.6	–
Cc1nonc1C(=O)N/N=C/c1ccc(O)cc1	-11.3	–
O=C(NCCN1C(=O)S/C(=C\c2cccnc2)C1=O)c1cccc(OC(F)F)c1	21.8	–
COc1ccccc1CN1CCC(CNC(=O)c2cnn(-c3cccc(Cl)c3)c2C2CCN(C(=O)OC(C)(C)C)CC2)CC1	-17.3	–
O=[N+]([O-])C(=c1ccc2c(c1)N1C3=C(CCCC3)CC3CCCCC31N=2)[N+](=O)[O-] (configuration not stated)	–	39.8 µM (active)
COc1ccc(C(=O)NNC(=S)NC(=O)c2ccccc2)cc1	0.641	–
O=C(NC(=S)NC1CCS(=O)(=O)C1)c1cccc([N+](=O)[O-])c1 (configuration not stated)	31.6	–
COc1cccc(CNC(=O)CCC(=O)N2CC3CCCN3c3ccccc32)c1 (configuration not stated)	-2.64	–
O=C(CSc1ncc(-c2ccccc2)[nH]1)Nc1ccc(F)cc1F	1.98	–
CCCOc1ccc(C2c3c(-c4ccccc4O)n[nH]c3C(=O)N2Cc2cccnc2)cc1 (configuration not stated)	-3.35	–
COc1ccc(NC(=O)c2ccco2)cc1NC(=O)COc1ccc(C)c(C)c1	–	11.2 µM (active)
O=C(Nc1ccc2nc(SCC(=O)N3CCCc4ccccc43)sc2c1)c1ccc(F)cc1	13.6	–
COc1ccc(-c2cc(=O)c3c(O)cc(O[C@@H]4O[C@H](CO[C@@H]5O[C@@H](C)[C@H](O)[C@@H](O)[C@H]5O)[C@@H](O)[C@H](O)[C@H]4O)cc3o2)cc1O	–	25.1 µM (active)
O=C(NCCc1ccco1)c1nn(Cc2ccccc2)c(=O)c2ccccc12	–	44.7 µM (active)
CN1C(=O)/C(=C/c2ccco2)SC1=Nc1cccc(C(=O)O)c1	–	17.8 µM (active)
O=C(CCCN1C(=O)/C(=C/c2cccs2)SC1=S)Nc1ccc(O)cc1	9.43	–
